Source: PubChem
SARS 3CLpro inh – SARS-CoV 3CLpro protease inhibition. P0C6X7. recombinant SARS-CoV 3CLpro, quenched FRET peptide cleavage. inhibition, % at 6 µM. 0.14% of 290,000 active; in the data active = inhibition above about 12%
PrPC TRFRET – inhibitors of human cell surface prion protein PrPC; TR-FRET read-out; AID 720596; P04156; 0.43% of 370,000 active; inhibition, % at 13.8 µM; in the data active = inhibition above about 24%; also: 0% = median of the test wells and 100% = reference compound wells
VHR inh abs – inhibitors of human VHR1 phosphatase (DUSP3); inhibition, % at 13.3 µM; P51452; recombinant VHR phosphatase, pNPP absorbance; 0.52% of 290,000 active; in the data active = inhibition above about 50%
Target sequence (P51452 whole entry, looked up): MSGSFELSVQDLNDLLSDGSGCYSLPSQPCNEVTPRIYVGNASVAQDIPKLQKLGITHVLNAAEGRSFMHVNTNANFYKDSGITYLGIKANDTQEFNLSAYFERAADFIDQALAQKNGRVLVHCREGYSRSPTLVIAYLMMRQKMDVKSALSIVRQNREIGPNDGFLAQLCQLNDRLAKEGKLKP
BJeLR viability – BJeLR cell viability loss; BJeLR (HRASV12) viability, CellTiter-Glo ATP luminescence, 48 h; inhibition, % (no concentration beside the values); 0.17% of 300,000 active; AID 1554; in the data active = inhibition above about 50%
Starred values were filed as active, the others as inactive; x = no result shown. This is a sample that favours compounds with a hit; in the whole collection about 1.1% have one here.

SMILES | SARS 3CLpro inh | PrPC TRFRET | VHR inh abs | BJeLR viability
CC1(C(=O)Nc2cccnc2)Cc2c(-c3cccc(C(F)(F)F)c3)ccnc2O1 (stereo unspecified) | x | 6 | x | x
CN(C)S(=O)(=O)n1cc(/C=C(\NC(=O)c2ccccc2F)C(=O)N2CCCCC2)c2ccccc21 | x | 11 | x | x
Cc1cccc(NC(=O)CCC2CCN(C(=O)c3ccc(C)s3)CC2)c1 | 1 | 3 | 60* | 3
COc1cccc(/C=N/Nc2nc3ccccc3n3cnnc23)c1 | 4 | -8 | 51* | -3
CCC1=Nc2cc(C(=O)NCc3ccco3)ccc2Sc2ccc(C)cc21 | -1 | 3 | 2 | 62*
Cc1ccc(/C=C/C(=O)Nc2nnc(SCc3ccc(C#N)cc3)s2)o1 | 3 | 4 | 60* | 2
CCOC(=O)C1=C(C)Nc2ccccc2N=C1NC(=O)Cc1ccc(OC)cc1 | -1 | -3 | 51* | 0
C/C(=N/OC(=O)c1ccccc1Br)c1ccc(C)cc1 | -3 | -2 | 52* | 2
CN(C(=O)COC(=O)c1cc([N+](=O)[O-])ccc1N1CCCC1)C1CCS(=O)(=O)C1 (stereo unspecified) | -1 | -21 | 51* | -1
CCN(CC)S(=O)(=O)c1ccc(NC(=O)CSc2cccc[n+]2[O-])cc1 | 0 | x | 52* | -5
COC(=O)C1=C(C)N(Cc2ccc(C(F)(F)F)cc2)C(=NCc2ccc(C(F)(F)F)cc2)NC1c1cccc(F)c1 (stereo unspecified) | x | -2 | x | x
CC(C)CN1C(=O)[C@]2(CC(=O)N(C)C2c2ccccc2)c2cc(-n3cc(C4=CCCCC4)nn3)ccc21 (stereo partly specified) | x | -8 | x | x
Cc1nn2c(C)c(C(=O)Nc3ccccc3)cnc2c1C#N | 2 | -8 | 51* | 1
CCC1=Nc2cc(C(=O)NCCN3CCCC3)ccc2Sc2ccccc21 | -1 | -7 | 58* | 2
O=C1/C(=C/c2ccccc2)SC(=S)N1CCCC(=O)N1CCCCC1CCO (stereo unspecified) | 2 | 4 | 51* | 13
CC(C)(C)c1ccc(CC(=O)N2CCC2(C)C(=O)O)cc1 (stereo unspecified) | x | 7 | x | x
C[C@@]12C(=O)OC(=O)[C@]1(C)C1CCC2O1 | x | 41* | x | x
Cc1cc2ncn(/N=C/c3ccc([N+](=O)[O-])o3)c2cc1C | 10 | -3 | 52* | -5
Cc1ccc(-n2c(SCC(=O)Nc3cccc(S(=O)(=O)NC4=NCCCCC4)c3)nc3ccccc3c2=O)cc1C | -1 | 5 | 60* | -3
Cc1ccc(/C=C2/C(=O)ON=C2c2ccccc2)o1 | 2 | -10 | 32 | 51*
CCOC(=O)N1CCN(S(=O)(=O)N2CCCC(C(=O)NCCc3ccc(OCC)c(OCC)c3)C2)CC1 (stereo unspecified) | -2 | 2 | 57* | -6
O=C(CN1C(=O)CSc2ccc(S(=O)(=O)N3CCCCC3)cc21)NCc1ccccc1Cl | 3 | 4 | 56* | -1
Cc1cc(-c2nn(-c3ccccc3F)cc2CN2CCCC(O)C2)c(C)s1 (stereo unspecified) | 3 | 7 | 53* | 14
COc1ccc(-[n+]2c(-c3ccccc3)cc(-c3ccc(C)cc3)cc2-c2ccccc2)cc1 | -1 | 29* | 15 | 72*
Cc1cc(N)c2cc(NC(=O)/C=C/c3ccccc3Cl)ccc2n1 | -32 | x | 6 | 107*
SMILES | SARS 3CLpro inh | PrPC TRFRET | VHR inh abs | BJeLR viability
CCOC(=O)c1ccc(OCC2NCCc3cc(OC)c(OC)cc32)cc1 (stereo unspecified) | -9 | -3 | 18 | -2
C/C(=N\Nc1nc2ccccc2[nH]1)c1cc2ccccc2o1 | 2 | -1 | 16 | 6
CC1=C([N+](=O)[O-])C(c2ccc(Cl)cc2)NC(=O)N1 (stereo unspecified) | -5 | -3 | 59* | -1
CNC(=S)NNS(=O)(=O)c1ccc(OC)cc1OC | -4 | -4 | -11 | -4
CC(=O)c1cccc(NC(=O)/C=C/c2ccc([N+](=O)[O-])s2)c1 | 3 | -3 | 10 | 63*
O=C(Nc1ccccc1OC(F)F)c1ccc(F)cc1 | 1 | 0 | -8 | -3
COc1ccc2c(c1)CC/C(=C\Nc1ccc3c(c1)OCO3)C2=O | -2 | -1 | -2 | 7
O=C(CN1C(=O)CSc2ccc(S(=O)(=O)N3CCCCC3)cc21)NCc1ccccc1 | -1 | 8 | -3 | 10
O=C(N/N=C/c1ccc(O)cc1)c1cc(-c2ccc3c(c2)OCO3)n[nH]1 | -1 | 25* | 22 | -1
COc1ccc(-c2cc(=O)oc3c(O)c(O)ccc23)cc1 | -1 | -15 | 59* | -9
CCN(CC)CCOC(=O)c1ccc(NC(=O)C2(c3ccccc3)CCCC2)cc1 | -6 | 0 | 54* | -7
CCN1/C(=C/C=C/C=C/c2sc3ccccc3[n+]2CC)Sc2ccccc21 | 0 | x | -7 | 69*
CS(=O)(=O)N1CCCCC1c1cc(C(=O)Nc2ccc3c(c2)OCO3)no1 (stereo unspecified) | x | -3 | x | x
Cc1ccc(C(=O)NNC(=O)CSc2nnc(C3CC3)n2C)cc1 | -1 | 11 | 6 | -11
COc1ccc(N(CC(=O)Nc2cccc(C(F)(F)F)c2)S(=O)(=O)c2c(C)[nH]c(=O)[nH]c2=O)cc1 | 7 | 0 | -4 | -2
COc1ccc(CN2CCN(Cc3cccc(Oc4ccccc4)c3)CC2)c(OC)c1OC | 0 | -4 | 5 | 3
CC(=O)c1ccc(C(=O)N2CCC(CO)(Cc3cccc(C(F)(F)F)c3)CC2)cc1 | 1 | -11 | 53* | 4
O=[N+]([O-])c1ccc(N=Nc2ncc[nH]2)cc1 | -2 | 4 | 9 | 74*
CC(C)c1onc(C(=O)N2CCN(c3ccccc3)CC2)c1[N+](=O)[O-] | 4 | -4 | 16 | 8
COc1ccc(N(C(=O)CCl)C(C(=O)NC2CCCCC2)c2cccnc2)cc1 (stereo unspecified) | 21* | -1 | 4 | 81*
COc1ccc(-c2csc(C(O)c3ccc(F)c(OC)c3)n2)cc1 (stereo unspecified) | x | 3 | x | x
O=C(Nc1ccc(F)cc1)C1CC(=O)n2c(nc3ccccc32)N1 (stereo unspecified) | 3 | -4 | 3 | 8
O=C(NCCCN1CCCCC1)c1ccc(CS(=O)c2ccc(F)cc2)o1 (stereo unspecified) | -5 | 4 | 52* | 6
CCCCN1C(=O)C(=O)NC[C@@H]1Cc1ccc(O)cc1 | x | 5 | x | x
Nc1nnc(SCC(=O)Nc2ccc(Cl)c(C(=O)O)c2)s1 | 4 | -10 | 56* | 7
SMILES | SARS 3CLpro inh | PrPC TRFRET | VHR inh abs | BJeLR viability
O=C(NCc1cccs1)c1ccc(CS(=O)Cc2ccc(Cl)cc2)o1 (stereo unspecified) | x | -3 | x | x
Cc1ccc(C(=O)NCCN2CCC(n3c(=O)[nH]c4ccccc43)CC2)cc1C | x | -2 | x | x
CCOc1ccc2nc(NC(=O)c3ccoc3C)sc2c1 | 8 | 19 | 6 | 81*
Cc1cnc(C(=O)OCc2ccc(Br)cc2F)cn1 | -2 | -7 | 58* | -4
Cc1cccc2c(SCC(N)=O)nc(-c3ccccc3)nc12 | -3 | 6 | 36 | -10
COc1cc(OC)c(C2=NOC(C(=O)NCc3cccs3)C2)cc1Cl (stereo unspecified) | -3 | 4 | 6 | 63*
COc1ccc2c(c1)c(=O)oc1c(C)c(OCc3ccc(C(=O)O)cc3)ccc12 | -1 | x | 52* | 1
COc1ccc(C(C(=O)NCCC(C)C)N(CCO)C(=O)c2snc(C(N)=O)c2N)cc1 (stereo unspecified) | -3 | -4 | 53* | -2
Cc1ccc(S(=O)(=O)c2nc(S(C)(=O)=O)sc2N2CCN(C)CC2)cc1 | 3 | -1 | 56* | -3
